Data on 7 compounds can be found in PubChem BioAssay (Tox21).

The nature of test [1]: A CellTox Green Cytotoxicity Assay to monitor cytotoxicity in HEK293 cells - 8 hour (AID 1224884). Note: nearly all actives have a fitted effect of over 35% in size. The essentials:
(§1)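 Dead-cell fluorescence measured kinetically: asymmetric cyanine dye, HEK293, 600 cells/well, 5 h settle, 23 nL cpd/DMSO, 37 C, reads 0–40 h every 8 h.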

Test [2] in a line: qHTS RealTime-Glo MT Cell Viability Assay in HEK293 cells - 8 hour (AID 1224887). Note: top concentration of the series differs between compounds; nearly all actives have a fitted effect of over 50% in size. Put shortly:
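600 HEK293 cells per well, dispensed already mixed with RealTime-Glo MT reagents. Compound dosing came 5 h later. The same wells were read for luminescence at 0, 8, 16, 24, 32 and 40 h of exposure at 37 C.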
On the technique in general: Quantitative high-throughput screening tests each substance at several concentrations.

The nature of test [3]: A CellTox Green Cytotoxicity Assay to monitor cytotoxicity in HEK293 cells - 16 hour (AID 1224888). Note: nearly all actives have a fitted effect of over 35% in size. Put shortly: as §1
Test [4] can be described thus: qHTS RealTime-Glo MT Cell Viability Assay in HepG2 cells - 0 hour (AID 1224889). Note: nearly all actives have a fitted effect of over 50% in size. Put shortly: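 Compound treatment began 5 h after plating HepG2 cells (600/well) with NanoLuc luciferase and prosubstrate. Plates stayed at 37 C for 40 h; luminescence was captured at six time points, 0 h through 40 h.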
A short description of test [5]: A CellTox Green Cytotoxicity Assay to monitor cytotoxicity in HepG2 cells - 8 hour (AID 1224890). Note: nearly all actives have a fitted effect of over 45% in size. The essentials:
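First, HepG2 cells (600/well) mixed with reagent were plated; second, after 5 h at 37 C they received compounds via pintool; third, fluorescence was measured at 0 h through 40 h at 8 h intervals.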

The nature of test [6]: qHTS assay to identify small molecule antagonists of the estrogen receptor alpha (ER-alpha) signaling pathway using the BG1 cell line in the presence of 0.1 nM 17-beta-estradiol - cell viability counter screen (AID 1259241). Note: nearly all actives have a fitted effect of over 40% in size. The essentials:
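CellTiter-Fluor read (30 min, 37C) on ER-alpha/ERE-luc VM7Luc4E2 cells; 22 hr compound treatment; agonist 0.1 nM E2 final; same-well multiplex.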

The nature of test [7]: qHTS assay to identify small molecule antagonists of the androgen receptor (AR) signaling pathway using the MDA cell line in the presence of 0.5 nM R1881 - cell viability counter screen (AID 1259242). Note: nearly all actives have a fitted effect of over 45% in size. The essentials:
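qHTS format. MDA-kb2 (MMTV-luc, AR/GR responsive) + cpd + 0.5 nM R1881 final, 16 hr 37C/0% CO2 → CellTiter-Fluor 30 min → fluorescence intensity.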

In test [8] the target is Androgen receptor (Homo sapiens) (UniProt P10275). As to the kind of experiment: qHTS assay to identify small molecule antagonists of the androgen receptor (AR) signaling pathway using the MDA cell line in the presence of 0.5 nM R1881 (AID 1259243). Note: nearly all actives have a fitted effect of over 50% in size. Note: potency is the fitted concentration of half-maximal effect. Put shortly: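 Antagonist mode quantitative HTS in MDA-kb2 MMTV-luciferase cells, agonist R1881 at 0.5 nM final, 16 hr exposure at 37C and 0% CO2, luminescent detection.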

In test [9] the target is Estrogen receptor (Homo sapiens) (UniProt P03372). As to the kind of experiment: qHTS assay to identify small molecule antagonists of the estrogen receptor alpha (ER-alpha) signaling pathway using the BG1 cell line in the presence of 0.1 nM 17-beta-estradiol (AID 1259244). Note: nearly all actives have a fitted effect of over 50% in size. Put shortly:
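Reporter is a stably transfected luciferase under four estrogen responsive elements in VM7Luc4E2 cells expressing native full-length ER-alpha; inhibition of 0.1 nM (final) 17beta-estradiol-driven signal over 22 h is read by luminescence.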

The nature of test [10]: qHTS assay to identify small molecule HDAC inhibitors (AID 1259364).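 Note: wild-type HCT-116 cells with endogenous class I/II HDAC activity; top concentration of the series differs between compounds; nearly all actives have a fitted effect of over 45% in size.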 Put shortly: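 Quantitative high-throughput format: overnight-seeded HCT-116 cells got compounds for 2 hr at 37C; HDAC-Glo I/II reagent added, 30 min RT, luminescence measured.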
Test [11] is described as follows: qHTS assay to identify small molecule HDAC inhibitors - cell viability counter screen (AID 1259365). Put shortly:
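To flag cytotoxic hits, 1,500 wild-type HCT-116 cells per well, plated the day before, receive test compounds for 2hr at 37 C before CellTiter-Glo reagent and a luminescence read.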

Test [12] in a line: qHTS assay to identify small molecule agonists of the sonic hedgehog signaling (Shh) pathway - cell viability counter screen (AID 1259366). Note: nearly all actives have a fitted effect of over 50% in size. Put shortly:
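Fluorescence from CellTiter-Fluor reports live cells in this counter screen. NIH/3T3-derived Gli1-Luc reporter cells receive test compounds for 24hr at 37C; reagent goes in at 23hr.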

Test [13] in a line: qHTS assay to identify small molecule antagonists of the sonic hedgehog signaling (Shh) pathway - cell viability counter screen (AID 1259367). Note: nearly all actives have a fitted effect of over 55% in size. The essentials: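 Fluorescence read-out (CellTiter-Fluor, 1 hr at 37C) taken after 23 hr compound treatment of 3T3 Gli1-Luc cells stimulated with conditioned medium. Cells were seeded at 2,000 per well and pre-incubated 4 hr.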
The nature of test [14]: qHTS assay to identify small molecule agonists of the sonic hedgehog signaling (Shh) pathway (AID 1259368; calls by dose curve;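 note: NIH/3T3-derived 3T3Gli1-Luc cells carrying a stable Gli1-driven firefly luciferase reporter; series mostly up to about 92 µM; nearly all actives have a fitted effect of over 15% in size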). The essentials:
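Quantitative high-throughput format using a Gli1-driven firefly luciferase reporter line derived from NIH/3T3 cells. After a 24 hr compound treatment at 37 C and 5% CO2, luminescence reported Gli1 response element activity.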

Test [15] in a line: qHTS assay to identify small molecule antagonists of the sonic hedgehog signaling (Shh) pathway (AID 1259369; calls by dose curve; note: nearly all actives have a fitted effect of over 45% in size). The essentials:
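Stable Gli1-Luc reporter NIH/3T3 clone; quantitative HTS in stimulated mode with conditioned medium. Luminescence measured after 24hr compound treatment at 37 C.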

A short description of test [16]: qHTS RealTime-Glo MT Cell Viability Assay in HEK293 cells - 24 hour (AID 1224886). The essentials:
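Quantitative high-throughput screen of the Tox21 10K library in HEK293: cells and RealTime-Glo reagents plated together, compound added at 5 h, luminescence monitored through 40 h at 37 C.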

Test [17] addresses Estrogen receptor beta (Homo sapiens) (UniProt Q92731). Nature of the test: qHTS assay to identify small molecule agonists of the estrogen receptor beta (ER-beta) signaling pathway (AID 1259377; active = well fitted activation curve with a large enough effect in the signal ratio in the repeat runs, not every such curve was filed as active; the % refers to the signal ratio). Put shortly: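 Screening used GripTite ER-beta-UAS-bla cells held in 2% charcoal-stripped FBS medium. After overnight (16 hr) compound incubation at 37C, beta-lactamase activity was detected with a FRET substrate by fluorescence.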

Test [18] shares this target. Nature of the test: qHTS assay to identify small molecule antagonists of the estrogen receptor beta (ER-beta) signaling pathway (AID 1259378; active = well fitted inhibition curve with a large enough effect in the signal ratio in the repeat runs, not every such curve was filed as active; the % refers to the signal ratio). The essentials: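 ER-beta-UAS-bla HEK293T cells in 2% charcoal-stripped FBS medium treated with compound plus 1nM final 17-beta-estradiol for 16 hr at 37C. Beta-lactamase reporter read by FRET substrate fluorescence after 2 hours at room temperature.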

Values without a mark were called inactive. Results filed as inconclusive are left out. Active and inactive are the calls of the source. Unless noted, calls come from the whole dose curve; as a rule, active = well fitted curve in the direction sought with a large enough effect in the repeat runs; inconclusive = weak or mixed curves; inactive = no such curve, though single readings can be large; an effect the other way counts as inactive or inconclusive.

Sequence of Androgen receptor (Homo sapiens) (P10275 whole entry, looked up): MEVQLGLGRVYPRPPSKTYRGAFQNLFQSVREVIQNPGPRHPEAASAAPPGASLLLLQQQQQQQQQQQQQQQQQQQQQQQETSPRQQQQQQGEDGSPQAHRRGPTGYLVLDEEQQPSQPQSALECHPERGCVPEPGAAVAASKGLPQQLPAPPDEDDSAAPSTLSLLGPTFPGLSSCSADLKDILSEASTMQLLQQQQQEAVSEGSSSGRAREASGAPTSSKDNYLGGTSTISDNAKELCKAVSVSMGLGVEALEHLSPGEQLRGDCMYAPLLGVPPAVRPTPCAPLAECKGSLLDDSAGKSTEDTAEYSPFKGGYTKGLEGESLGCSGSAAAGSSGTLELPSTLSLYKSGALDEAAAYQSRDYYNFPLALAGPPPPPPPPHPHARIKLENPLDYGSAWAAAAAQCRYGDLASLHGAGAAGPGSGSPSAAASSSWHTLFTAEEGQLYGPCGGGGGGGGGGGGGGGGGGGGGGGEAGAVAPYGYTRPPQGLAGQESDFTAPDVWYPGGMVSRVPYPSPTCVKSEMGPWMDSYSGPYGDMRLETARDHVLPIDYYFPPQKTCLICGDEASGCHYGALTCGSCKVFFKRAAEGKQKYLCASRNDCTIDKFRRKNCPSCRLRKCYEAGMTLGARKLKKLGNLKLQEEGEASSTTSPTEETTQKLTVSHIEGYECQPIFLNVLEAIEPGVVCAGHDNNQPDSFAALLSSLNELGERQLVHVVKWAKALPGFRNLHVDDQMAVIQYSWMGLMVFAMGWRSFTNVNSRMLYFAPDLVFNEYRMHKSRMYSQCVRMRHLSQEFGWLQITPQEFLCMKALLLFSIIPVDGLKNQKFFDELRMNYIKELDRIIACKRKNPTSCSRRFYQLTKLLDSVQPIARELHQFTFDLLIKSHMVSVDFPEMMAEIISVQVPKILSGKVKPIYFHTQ
Sequence of Estrogen receptor beta (Homo sapiens) (Q92731 whole entry, looked up): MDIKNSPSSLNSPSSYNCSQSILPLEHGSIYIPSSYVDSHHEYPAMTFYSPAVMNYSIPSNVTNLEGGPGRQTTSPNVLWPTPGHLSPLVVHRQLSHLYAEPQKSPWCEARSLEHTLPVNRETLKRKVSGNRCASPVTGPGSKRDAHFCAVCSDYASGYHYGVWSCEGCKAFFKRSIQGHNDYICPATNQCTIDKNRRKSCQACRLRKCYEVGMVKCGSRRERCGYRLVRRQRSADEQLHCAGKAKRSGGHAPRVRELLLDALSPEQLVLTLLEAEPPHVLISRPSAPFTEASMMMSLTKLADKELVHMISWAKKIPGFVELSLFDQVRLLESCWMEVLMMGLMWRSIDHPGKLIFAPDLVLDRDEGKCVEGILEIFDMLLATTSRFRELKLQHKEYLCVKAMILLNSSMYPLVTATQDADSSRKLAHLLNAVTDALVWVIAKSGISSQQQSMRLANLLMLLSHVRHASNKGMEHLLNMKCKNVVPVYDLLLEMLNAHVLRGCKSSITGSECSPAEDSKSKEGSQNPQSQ
Sequence of Estrogen receptor (Homo sapiens) (P03372 whole entry, looked up): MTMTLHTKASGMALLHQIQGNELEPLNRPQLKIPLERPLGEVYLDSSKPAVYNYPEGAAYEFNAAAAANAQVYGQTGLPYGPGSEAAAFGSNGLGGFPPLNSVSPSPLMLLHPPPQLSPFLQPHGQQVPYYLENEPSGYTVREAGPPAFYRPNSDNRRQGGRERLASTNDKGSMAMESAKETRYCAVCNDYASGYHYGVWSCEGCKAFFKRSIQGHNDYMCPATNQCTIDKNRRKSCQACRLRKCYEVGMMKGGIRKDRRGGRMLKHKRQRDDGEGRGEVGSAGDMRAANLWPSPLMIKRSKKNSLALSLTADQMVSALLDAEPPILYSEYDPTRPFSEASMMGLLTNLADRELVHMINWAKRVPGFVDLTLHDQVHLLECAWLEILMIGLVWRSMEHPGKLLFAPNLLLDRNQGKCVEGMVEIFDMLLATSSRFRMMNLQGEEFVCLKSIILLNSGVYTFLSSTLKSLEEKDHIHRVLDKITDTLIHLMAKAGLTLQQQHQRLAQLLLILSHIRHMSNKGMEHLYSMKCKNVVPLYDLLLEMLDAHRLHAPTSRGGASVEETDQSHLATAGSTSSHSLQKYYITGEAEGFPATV

Turning to `Cn1c(=O)[nH]c2ncn(C)c2c1=O`, the Potency result in test [1], in [2], in [3], in [4], in test [5] and in [6] was “inactive” in each case. The Potency result in test [7], in [8], in [9], in test [10], in test [11] and in test [12] was “inactive” in each case. Besides, the Potency entry in [13], in [14] and in test [15] was “inactive” each time.
For the compound `Brc1cc(Br)cc(Br)c1`, the Potency entry in test [1], in test [2], in test [3], in [4], in test [5] and in test [6] was “inactive” each time. For the same compound, the Potency entry in test [7], in test [8], in test [9], in test [10], in test [13] and in test [14] was “inactive” throughout.
With `Cc1cc(C)c(O)c(C(C)(C)C)c1`, the Potency result in [1], in test [16], in test [4], in test [5], in test [6] and in test [7] was “inactive” throughout. Further, the Potency entry in test [8], in test [9], in [10], in test [11], in test [12] and in test [13] was “inactive” throughout. Moreover, the Potency entry in test [14], in test [15] and in [18] was “inactive” in each case. In addition, in test [17], the result was inactive.
In the case of `O=c1[nH]cccc1O`, the Potency result in test [1], in test [16], in test [2], in [3], in test [4] and in [5] was “inactive” in each case. Further, the Potency result in [6], in [7], in test [9], in [10], in test [11] and in test [12] was “inactive” each time. The Potency entry in [13], in test [14], in test [15] and in [18] was “inactive” throughout. In addition, the compound was classed as inactive in [17].
Consider `CCOC(=O)OC(=O)OCC`, for which the Potency result in test [1], in test [16], in [3], in test [4], in [5] and in [6] was “inactive” each time. Further, the Potency entry in test [7], in [8], in [9], in test [10], in test [11] and in [12] was “inactive” in each case. Besides, the Potency result in [13], in test [14], in test [15] and in test [18] was “inactive” throughout.
As for `O=C(NCc1ncc(C(F)(F)F)cc1Cl)c1c(Cl)cccc1Cl`, the Potency entry in test [1], in test [3], in [4], in test [5], in test [6] and in test [10] was “inactive” in each case. Moreover, the Potency entry in test [11], in test [12], in test [13], in test [14] and in [15] was “inactive” throughout. In addition, in [8], the Potency was 54.5 µM (active). In test [17], the outcome was inactive.
With `CCOC(=O)C1=NN(c2ccc(Cl)cc2Cl)C(C)(C(=O)OCC)C1` (stereo unspecified), the Potency result in test [1], in test [3], in [4], in test [5], in test [6] and in test [7] was “inactive” in each case. Also, the Potency entry in [10], in test [12], in test [13] and in [14] was “inactive” each time. In addition, the Potency in test [8] is 30.6 µM (active). The result in test [17] was inactive.
